Test results from ChEMBL document CHEMBL1961873, “Compounds: GSK PKIS; Assays: Nanosyn kinase panel” (2012).

Experiments:
[1] = biological target: Sphingosine kinase 1 (Homo sapiens) (UniProt Q9NYA1); conditions: at 1 µM;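 further: mean SPHK1 inhibition value reported from the GSK PKIS kinase panel screen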
[2] = biological target: T1, Sphingosine kinase 2 (Homo sapiens) (UniProt Q9NRA0); conditions: at 0.1 µM
T1 sequence (whole entry): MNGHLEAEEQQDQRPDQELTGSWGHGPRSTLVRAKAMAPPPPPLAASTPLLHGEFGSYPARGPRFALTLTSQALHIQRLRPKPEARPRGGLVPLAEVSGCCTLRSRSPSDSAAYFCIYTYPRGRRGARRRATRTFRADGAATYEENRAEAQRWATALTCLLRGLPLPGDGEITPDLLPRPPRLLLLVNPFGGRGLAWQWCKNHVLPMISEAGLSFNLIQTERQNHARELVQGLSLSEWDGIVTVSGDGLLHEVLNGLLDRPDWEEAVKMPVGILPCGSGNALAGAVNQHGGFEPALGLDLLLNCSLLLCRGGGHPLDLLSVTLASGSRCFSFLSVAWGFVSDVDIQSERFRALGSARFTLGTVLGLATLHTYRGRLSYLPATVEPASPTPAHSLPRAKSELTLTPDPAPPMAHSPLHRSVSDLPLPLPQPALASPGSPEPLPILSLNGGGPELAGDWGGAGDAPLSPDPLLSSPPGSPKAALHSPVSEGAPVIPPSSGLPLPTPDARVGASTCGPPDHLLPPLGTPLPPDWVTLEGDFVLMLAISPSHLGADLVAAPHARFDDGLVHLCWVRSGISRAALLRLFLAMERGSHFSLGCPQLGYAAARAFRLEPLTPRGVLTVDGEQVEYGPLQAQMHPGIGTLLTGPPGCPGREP

[3] = biological target: T1, Sphingosine kinase 2 (Homo sapiens); conditions: at 1 µM
[4] = biological target: Casein kinase II subunit alpha (Homo sapiens) (UniProt P68400); conditions: at 0.1 µM
Casein kinase II subunit alpha (Homo sapiens), sequence (P68400 whole entry, looked up): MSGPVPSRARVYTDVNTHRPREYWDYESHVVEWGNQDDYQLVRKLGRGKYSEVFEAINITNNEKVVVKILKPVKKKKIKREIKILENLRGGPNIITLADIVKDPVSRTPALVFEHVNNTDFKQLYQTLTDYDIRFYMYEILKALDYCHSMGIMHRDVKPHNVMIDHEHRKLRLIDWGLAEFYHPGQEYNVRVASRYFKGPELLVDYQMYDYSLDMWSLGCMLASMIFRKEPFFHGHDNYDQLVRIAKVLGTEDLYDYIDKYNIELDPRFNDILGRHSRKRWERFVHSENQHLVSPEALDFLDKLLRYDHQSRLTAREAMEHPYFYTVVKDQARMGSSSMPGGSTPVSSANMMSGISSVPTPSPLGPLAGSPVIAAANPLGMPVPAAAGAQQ

[5] = biological target: Casein kinase II subunit alpha (Homo sapiens) (UniProt P68400); conditions: at 1 µM
[6] = biological target: T2, Inhibitor of nuclear factor kappa-B kinase subunit alpha (Homo sapiens) (UniProt O15111); conditions: at 0.1 µM
T2 sequence (whole entry): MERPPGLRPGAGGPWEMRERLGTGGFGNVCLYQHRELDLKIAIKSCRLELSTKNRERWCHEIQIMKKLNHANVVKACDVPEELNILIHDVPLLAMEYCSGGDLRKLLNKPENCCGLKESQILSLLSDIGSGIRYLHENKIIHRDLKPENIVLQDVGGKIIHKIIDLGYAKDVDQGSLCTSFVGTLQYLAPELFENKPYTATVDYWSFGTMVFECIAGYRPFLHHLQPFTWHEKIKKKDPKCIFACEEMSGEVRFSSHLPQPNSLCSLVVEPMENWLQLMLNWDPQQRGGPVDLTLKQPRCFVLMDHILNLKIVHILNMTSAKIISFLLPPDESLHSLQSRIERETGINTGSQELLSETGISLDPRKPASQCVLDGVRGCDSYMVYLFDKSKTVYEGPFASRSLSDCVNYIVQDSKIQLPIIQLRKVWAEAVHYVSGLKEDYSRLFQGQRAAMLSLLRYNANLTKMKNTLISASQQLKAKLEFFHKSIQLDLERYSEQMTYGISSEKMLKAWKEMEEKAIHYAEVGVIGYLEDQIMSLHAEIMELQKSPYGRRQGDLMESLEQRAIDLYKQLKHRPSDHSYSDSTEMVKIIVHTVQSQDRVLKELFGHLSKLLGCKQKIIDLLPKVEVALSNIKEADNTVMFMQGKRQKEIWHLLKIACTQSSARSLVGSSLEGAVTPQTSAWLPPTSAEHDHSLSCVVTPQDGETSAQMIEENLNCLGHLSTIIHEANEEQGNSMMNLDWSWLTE

[7] = biological target: T2, Inhibitor of nuclear factor kappa-B kinase subunit alpha (Homo sapiens); conditions: at 1 µM
[8] = biological target: T3, Inhibitor of nuclear factor kappa-B kinase subunit beta (Homo sapiens) (UniProt O14920); conditions: at 0.1 µM
T3 sequence (whole entry): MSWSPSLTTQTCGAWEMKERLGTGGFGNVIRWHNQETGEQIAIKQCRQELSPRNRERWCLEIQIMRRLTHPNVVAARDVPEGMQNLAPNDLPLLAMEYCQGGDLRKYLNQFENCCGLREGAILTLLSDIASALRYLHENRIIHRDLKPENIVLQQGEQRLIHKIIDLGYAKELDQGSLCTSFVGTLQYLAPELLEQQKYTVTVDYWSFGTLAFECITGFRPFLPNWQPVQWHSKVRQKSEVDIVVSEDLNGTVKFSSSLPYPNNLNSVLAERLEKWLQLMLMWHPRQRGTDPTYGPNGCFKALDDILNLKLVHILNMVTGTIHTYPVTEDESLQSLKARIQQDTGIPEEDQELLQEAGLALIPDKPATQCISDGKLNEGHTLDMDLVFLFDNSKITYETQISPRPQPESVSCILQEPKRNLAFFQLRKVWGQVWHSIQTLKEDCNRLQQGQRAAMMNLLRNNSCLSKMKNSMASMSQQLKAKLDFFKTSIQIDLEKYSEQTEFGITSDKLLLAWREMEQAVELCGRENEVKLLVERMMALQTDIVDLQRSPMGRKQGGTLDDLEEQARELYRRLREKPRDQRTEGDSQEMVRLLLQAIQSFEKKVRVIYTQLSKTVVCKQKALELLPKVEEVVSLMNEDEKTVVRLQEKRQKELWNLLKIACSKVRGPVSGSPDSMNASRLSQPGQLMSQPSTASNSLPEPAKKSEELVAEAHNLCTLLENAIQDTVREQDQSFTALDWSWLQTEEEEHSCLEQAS

[9] = biological target: T3, Inhibitor of nuclear factor kappa-B kinase subunit beta (Homo sapiens); conditions: at 1 µM
[10] = biological target: T4, Inhibitor of nuclear factor kappa-B kinase subunit epsilon (Homo sapiens) (UniProt Q14164); conditions: at 0.1 µM
T4 sequence (whole entry): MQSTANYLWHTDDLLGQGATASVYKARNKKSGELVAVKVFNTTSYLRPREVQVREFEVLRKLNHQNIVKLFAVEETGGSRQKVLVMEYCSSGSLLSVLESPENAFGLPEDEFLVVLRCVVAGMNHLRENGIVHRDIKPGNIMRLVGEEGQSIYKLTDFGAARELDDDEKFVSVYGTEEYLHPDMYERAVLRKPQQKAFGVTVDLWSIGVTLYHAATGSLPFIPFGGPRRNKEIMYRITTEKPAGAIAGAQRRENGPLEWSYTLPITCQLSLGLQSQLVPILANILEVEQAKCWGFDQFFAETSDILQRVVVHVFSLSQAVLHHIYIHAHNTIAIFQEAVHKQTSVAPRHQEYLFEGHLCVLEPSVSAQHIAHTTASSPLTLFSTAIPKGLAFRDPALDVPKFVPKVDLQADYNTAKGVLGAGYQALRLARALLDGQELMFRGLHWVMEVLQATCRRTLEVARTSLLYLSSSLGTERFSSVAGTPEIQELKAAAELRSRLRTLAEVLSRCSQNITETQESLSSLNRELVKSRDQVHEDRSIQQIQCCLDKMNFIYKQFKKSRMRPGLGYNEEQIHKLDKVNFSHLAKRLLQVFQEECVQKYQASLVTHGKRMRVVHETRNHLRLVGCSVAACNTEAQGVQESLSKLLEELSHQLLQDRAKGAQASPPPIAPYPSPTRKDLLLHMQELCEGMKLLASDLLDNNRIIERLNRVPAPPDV

[11] = biological target: T4, Inhibitor of nuclear factor kappa-B kinase subunit epsilon (Homo sapiens); conditions: at 1 µM
[12] = biological target: T5, Serine/threonine-protein kinase Nek1 (Homo sapiens) (UniProt Q96PY6); conditions: at 0.1 µM
T5 sequence (whole entry): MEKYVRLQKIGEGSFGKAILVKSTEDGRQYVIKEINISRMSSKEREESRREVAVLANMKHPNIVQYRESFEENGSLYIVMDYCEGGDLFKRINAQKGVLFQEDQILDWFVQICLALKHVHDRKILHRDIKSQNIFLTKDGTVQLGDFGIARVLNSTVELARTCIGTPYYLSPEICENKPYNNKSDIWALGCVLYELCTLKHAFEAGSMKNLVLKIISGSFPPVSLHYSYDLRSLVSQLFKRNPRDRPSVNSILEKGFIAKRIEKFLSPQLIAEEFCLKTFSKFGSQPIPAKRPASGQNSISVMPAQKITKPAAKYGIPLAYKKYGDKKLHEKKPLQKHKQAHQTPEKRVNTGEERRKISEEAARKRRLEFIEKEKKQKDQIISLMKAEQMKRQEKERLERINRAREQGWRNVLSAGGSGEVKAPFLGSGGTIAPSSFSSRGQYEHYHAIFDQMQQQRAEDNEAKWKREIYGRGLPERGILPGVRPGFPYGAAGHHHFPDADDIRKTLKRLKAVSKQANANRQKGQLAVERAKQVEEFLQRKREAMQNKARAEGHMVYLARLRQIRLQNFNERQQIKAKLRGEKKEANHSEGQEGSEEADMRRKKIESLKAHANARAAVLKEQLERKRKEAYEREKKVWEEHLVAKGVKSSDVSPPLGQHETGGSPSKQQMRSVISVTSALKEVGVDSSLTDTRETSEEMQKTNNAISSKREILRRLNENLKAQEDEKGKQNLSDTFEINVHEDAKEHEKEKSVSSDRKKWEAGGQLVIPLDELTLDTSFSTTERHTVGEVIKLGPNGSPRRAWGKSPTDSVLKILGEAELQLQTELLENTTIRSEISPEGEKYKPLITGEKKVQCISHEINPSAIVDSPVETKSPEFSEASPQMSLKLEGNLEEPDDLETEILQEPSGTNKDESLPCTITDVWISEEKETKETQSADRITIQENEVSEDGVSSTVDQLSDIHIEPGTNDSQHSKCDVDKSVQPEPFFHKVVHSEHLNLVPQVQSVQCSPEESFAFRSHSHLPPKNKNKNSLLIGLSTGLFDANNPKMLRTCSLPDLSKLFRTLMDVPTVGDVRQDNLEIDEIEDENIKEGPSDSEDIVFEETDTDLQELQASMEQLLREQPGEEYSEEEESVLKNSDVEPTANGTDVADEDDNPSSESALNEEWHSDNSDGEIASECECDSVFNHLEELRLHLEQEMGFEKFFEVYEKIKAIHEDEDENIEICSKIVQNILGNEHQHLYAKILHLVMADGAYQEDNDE

[13] = biological target: T5, Serine/threonine-protein kinase Nek1 (Homo sapiens); conditions: at 1 µM
[14] = biological target: T6, Serine/threonine-protein kinase Nek2 (Homo sapiens) (UniProt P51955); conditions: at 0.1 µM
T6 sequence (whole entry): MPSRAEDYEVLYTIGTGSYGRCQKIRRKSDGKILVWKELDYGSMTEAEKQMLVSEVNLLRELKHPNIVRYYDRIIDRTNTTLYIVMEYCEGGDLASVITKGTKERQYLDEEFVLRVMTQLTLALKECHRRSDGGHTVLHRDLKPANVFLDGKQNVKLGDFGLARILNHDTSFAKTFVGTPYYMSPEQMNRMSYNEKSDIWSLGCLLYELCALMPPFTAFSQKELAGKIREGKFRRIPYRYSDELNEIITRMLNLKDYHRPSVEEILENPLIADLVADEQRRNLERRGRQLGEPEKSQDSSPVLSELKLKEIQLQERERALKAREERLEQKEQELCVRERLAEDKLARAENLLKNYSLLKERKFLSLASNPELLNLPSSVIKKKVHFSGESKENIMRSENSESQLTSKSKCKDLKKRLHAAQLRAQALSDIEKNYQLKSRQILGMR

[15] = biological target: T6, Serine/threonine-protein kinase Nek2 (Homo sapiens); conditions: at 1 µM
[16] = biological target: Serine/threonine-protein kinase Nek6 (Homo sapiens) (UniProt Q9HC98); conditions: at 0.1 µM
Serine/threonine-protein kinase Nek6 (Homo sapiens), sequence (Q9HC98 whole entry): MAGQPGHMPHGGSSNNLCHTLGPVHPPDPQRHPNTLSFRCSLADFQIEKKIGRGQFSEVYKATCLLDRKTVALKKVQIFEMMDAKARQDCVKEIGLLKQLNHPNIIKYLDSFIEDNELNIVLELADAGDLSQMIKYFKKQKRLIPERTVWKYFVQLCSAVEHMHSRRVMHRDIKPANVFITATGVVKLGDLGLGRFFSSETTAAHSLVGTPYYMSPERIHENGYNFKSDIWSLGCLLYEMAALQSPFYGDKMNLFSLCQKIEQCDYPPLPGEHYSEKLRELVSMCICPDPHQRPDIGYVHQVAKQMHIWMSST

[17] = biological target: Serine/threonine-protein kinase Nek6 (Homo sapiens) (UniProt Q9HC98); conditions: at 1 µM
[18] = biological target: Serine/threonine-protein kinase Nek7 (Homo sapiens) (UniProt Q8TDX7); conditions: at 0.1 µM
Serine/threonine-protein kinase Nek7 (Homo sapiens), sequence (Q8TDX7 whole entry, looked up): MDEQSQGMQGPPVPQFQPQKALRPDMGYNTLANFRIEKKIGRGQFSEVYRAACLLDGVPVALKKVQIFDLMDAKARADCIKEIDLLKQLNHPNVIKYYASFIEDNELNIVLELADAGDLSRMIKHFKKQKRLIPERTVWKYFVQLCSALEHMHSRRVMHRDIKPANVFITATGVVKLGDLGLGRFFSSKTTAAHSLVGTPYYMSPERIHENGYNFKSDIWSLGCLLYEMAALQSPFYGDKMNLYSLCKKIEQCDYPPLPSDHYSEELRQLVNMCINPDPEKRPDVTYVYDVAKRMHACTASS

[19] = biological target: Serine/threonine-protein kinase Nek7 (Homo sapiens) (UniProt Q8TDX7); conditions: at 1 µM
[20] = biological target: T7, Serine/threonine-protein kinase Nek9 (Homo sapiens) (UniProt Q8TD19); conditions: at 0.1 µM;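 further: reported value is the mean percent inhibition of NEK9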
T7 sequence (whole entry): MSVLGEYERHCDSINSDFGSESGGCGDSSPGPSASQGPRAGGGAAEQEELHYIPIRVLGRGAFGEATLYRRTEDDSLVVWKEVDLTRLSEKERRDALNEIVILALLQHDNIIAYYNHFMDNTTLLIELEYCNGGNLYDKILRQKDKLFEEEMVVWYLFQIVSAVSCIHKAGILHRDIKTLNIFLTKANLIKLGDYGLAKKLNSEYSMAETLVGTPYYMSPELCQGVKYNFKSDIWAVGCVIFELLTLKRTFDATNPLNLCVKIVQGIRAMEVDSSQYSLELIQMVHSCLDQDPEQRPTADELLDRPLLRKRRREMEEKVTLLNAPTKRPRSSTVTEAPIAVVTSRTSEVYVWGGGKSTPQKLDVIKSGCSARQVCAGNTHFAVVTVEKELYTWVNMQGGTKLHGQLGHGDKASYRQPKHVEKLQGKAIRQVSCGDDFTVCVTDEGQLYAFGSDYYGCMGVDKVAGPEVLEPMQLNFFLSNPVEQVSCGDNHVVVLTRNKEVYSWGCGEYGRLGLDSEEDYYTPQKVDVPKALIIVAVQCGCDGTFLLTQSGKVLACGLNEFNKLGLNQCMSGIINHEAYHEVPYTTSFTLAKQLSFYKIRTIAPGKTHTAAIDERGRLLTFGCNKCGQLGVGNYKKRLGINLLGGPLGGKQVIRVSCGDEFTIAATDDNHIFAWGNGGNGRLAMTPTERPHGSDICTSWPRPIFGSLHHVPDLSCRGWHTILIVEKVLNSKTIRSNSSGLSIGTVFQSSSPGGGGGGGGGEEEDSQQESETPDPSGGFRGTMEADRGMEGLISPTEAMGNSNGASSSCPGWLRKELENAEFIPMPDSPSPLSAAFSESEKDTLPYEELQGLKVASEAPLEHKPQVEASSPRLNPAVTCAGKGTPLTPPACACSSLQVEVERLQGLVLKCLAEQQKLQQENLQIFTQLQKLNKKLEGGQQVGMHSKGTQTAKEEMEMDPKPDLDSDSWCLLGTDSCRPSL

Sphingosine kinase 1 (Homo sapiens), sequence (Q9NYA1 whole entry): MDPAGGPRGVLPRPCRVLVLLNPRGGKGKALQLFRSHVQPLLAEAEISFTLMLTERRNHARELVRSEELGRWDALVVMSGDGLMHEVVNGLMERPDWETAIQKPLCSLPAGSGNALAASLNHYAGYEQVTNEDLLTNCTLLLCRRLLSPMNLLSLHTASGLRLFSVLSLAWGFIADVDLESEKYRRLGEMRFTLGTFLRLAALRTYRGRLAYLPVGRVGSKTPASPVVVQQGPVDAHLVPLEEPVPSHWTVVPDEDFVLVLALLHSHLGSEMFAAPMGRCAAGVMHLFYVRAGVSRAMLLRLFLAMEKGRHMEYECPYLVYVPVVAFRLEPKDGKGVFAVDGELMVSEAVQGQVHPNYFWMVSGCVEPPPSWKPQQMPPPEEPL

## COc1cc(C)c(NC(=O)CN(C)C)cc1Nc1nc(Nc2cccc(F)c2C(N)=O)c2cc[nH]c2n1
[1]
  inhibition: -1.23%
[2]
  inhibition: -0.13%
[3]
  inhibition: -0.4%
[4]
  inhibition: 7.08%
[5]
  inhibition: 35.5%
[6]
  inhibition: 0.92%
[7]
  inhibition: -6.41%
[8]
  inhibition: 0.16%
[9]
  inhibition: -5.7%
[10]
  inhibition: 1.27%
[11]
  inhibition: 5.68%
[12]
  inhibition: 1.77%
[13]
  inhibition: -0.24%
[14]
  inhibition: 3.86%
[15]
  inhibition: 3.95%
[16]
  inhibition: -0.84%
[17]
  inhibition: -0.26%
[18]
  inhibition: 4.83%
[19]
  inhibition: 9.65%
[20]
  inhibition: 7.92%
